# The list is not random: actives were taken first. Their share in the collection is about 3.5%.
# Autofluor counter = compound fluorescence in toxin protease inhibitor counterscreen; compound autofluorescence counterscreen, microsphere flow cytometry; hits give high values; 3.1% of 360,000 active; fluorescence intensity (no concentration beside the values); in the data active = fluorescence intensity above about 16000; inconclusive = no clear call, values can overlap the other calls
# BoNT F protease = BoNT/F light chain protease inhibitors, primary screen, biochemical, flow cytometry, MLPCN library | 0.22% of 360,000 active | inhibition, % at 10 µM | Multiplex microsphere protease cleavage assay | Botulinum neurotoxin type F light chain protease (Clostridium botulinum); in the data active = inhibition above about 35%, passing the limit was not always enough; inconclusive = no clear call, values can overlap the other calls; note: plate controls were buffer without enzyme for full effect and enzyme alone for no effect
# BoNT A protease = BoNT/A light chain protease inhibitors, primary screen, biochemical, flow cytometry, MLPCN library; multiplex microsphere protease substrate cleavage; inhibition, % at 10 µM; 0.17% of 360,000 active; AID 588499, 2011; note: plate controls were buffer without enzyme for full effect and enzyme alone for no effect
# Anthrax LF prot = Bacillus anthracis LF protease inhibitors, primary screen, biochemical, multiplex microsphere, MLPCN library | multiplex microsphere protease cleavage assay | inhibition, % at 10 µM | Lethal factor (Bacillus anthracis), P15917 | 0.12% of 360,000 active; note: plate controls were buffer without enzyme for full effect and enzyme alone for no effect
# Target sequence (P15917 whole entry, looked up): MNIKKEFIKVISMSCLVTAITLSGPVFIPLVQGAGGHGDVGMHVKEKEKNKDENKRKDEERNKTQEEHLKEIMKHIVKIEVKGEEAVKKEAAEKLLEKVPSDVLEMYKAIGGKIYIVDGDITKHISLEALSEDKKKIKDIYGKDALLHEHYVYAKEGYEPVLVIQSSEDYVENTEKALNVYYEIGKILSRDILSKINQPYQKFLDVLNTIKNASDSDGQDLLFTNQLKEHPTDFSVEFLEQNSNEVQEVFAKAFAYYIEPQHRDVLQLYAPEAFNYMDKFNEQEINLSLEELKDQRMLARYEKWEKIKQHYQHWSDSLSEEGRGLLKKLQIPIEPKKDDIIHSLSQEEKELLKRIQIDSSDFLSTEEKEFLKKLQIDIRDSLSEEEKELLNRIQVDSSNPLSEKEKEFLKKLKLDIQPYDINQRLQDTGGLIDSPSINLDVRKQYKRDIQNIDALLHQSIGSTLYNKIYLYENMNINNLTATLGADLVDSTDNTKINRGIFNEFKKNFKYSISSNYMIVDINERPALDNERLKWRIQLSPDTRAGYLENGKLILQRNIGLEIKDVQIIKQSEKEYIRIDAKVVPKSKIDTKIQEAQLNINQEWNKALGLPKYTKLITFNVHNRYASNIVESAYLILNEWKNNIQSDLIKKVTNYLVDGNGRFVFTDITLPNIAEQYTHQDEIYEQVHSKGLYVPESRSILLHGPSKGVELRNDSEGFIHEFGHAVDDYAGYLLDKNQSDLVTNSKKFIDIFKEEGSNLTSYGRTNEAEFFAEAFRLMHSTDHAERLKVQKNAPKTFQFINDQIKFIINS
# Starred values were filed as active, the others as inactive; ? = inconclusive. Cut-off read from the data, not from the text of the source, unless noted: active = inhibition above about 30%; inconclusive = no clear call, values can overlap the other calls; inactive = below that.
SMILES,Autofluor counter,BoNT F protease,BoNT A protease,Anthrax LF prot
Cc1nnc(NC(=O)C2CCCN(c3ncccn3)C2)s1 (configuration not stated),22811*,-2.1,-2.3,-5.8
COC(=O)[C@]12CCCCC=C1N(Cc1cccc3ccccc13)C(=O)[C@H](CC(=O)NCC13CC4CC(CC(C4)C1)C3)C2,4509,-10.9,-1.3,0.5
COc1ccc(C(CNC(=O)C(CCSC)NC(=O)c2ccccc2Cl)N2CCCCC2)cc1 (configuration not stated),3610,1.1,0.8,-1.1
COc1cccc2nc3c(C(=O)NCCN(C)C)cccc3cc12,3587,-14.4,1.9,2.6
Cc1ccccc1NC(=O)c1c(F)c(F)c(F)c(F)c1F,16318*,-5.1,-0.7,-3.4
Cc1nn(C)cc1/C=C/C(=O)c1ccccc1,16636*,-1.9,-1.4,-3.9
Cc1ccc(NC(=O)CSc2nnc(-c3cccnc3)n2-c2ccc(C)cc2)cc1,2880,3.1,0.6,1.0
Cc1ccccc1C(=O)NCC(=O)OCCCOC(=O)CNC(=O)c1ccccc1C,?,-5.7,3.3,-5.8
COc1ccccc1/C=C1\SC(=S)N(Nc2nc(C)cc(C)n2)C1=O,24819*,-6.4,-4.3,0.1
CCOc1cc(Br)ccc1S(=O)(=O)N1CC(C)OC(C)C1 (configuration not stated),20570*,2.2,0.4,-1.1
COc1ccc(C(=O)NCCN2CCOCC2)cc1OC,3224,9.4,0.4,0.7
COc1ccc2c(c1OC)C(=O)OC2CC(=O)c1ccc2c(c1)OCO2 (configuration not stated),16170*,2.0,?,2.1
CCOC(=O)c1cnc2cc(-c3ccc(C)cc3)nn2c1C,3918,-3.9,0.2,-1.4
C=CCSc1cc(C)nc2c(-c3ccc(Cl)cc3)c(C)nn12,20069*,-0.7,0.0,-0.8
Cc1cccc(N2CCN(C(=O)c3ccc(CS(=O)(=O)c4ccccc4C)o3)CC2C)c1 (configuration not stated),21673*,1.3,?,-1.7
Cc1ccc(Cn2nnc(C(=O)Nc3cccc(C)c3C)c2N)cc1,19408*,2.2,?,1.0
CNc1ccc(Br)cc(C(=O)/C=C/c2cccc(OC)c2)c1=O,17911*,9.7,15.8,19.2
Cn1c(SCC(=O)c2ccccc2)nnc1-c1ccccn1,3879,?,0.7,3.6
CCOC(=O)N1CCN(C(=O)c2ccc(N(Cc3ccc(Cl)cc3)S(C)(=O)=O)cc2)CC1,3652,-8.8,0.5,-0.1
CCCn1c(SC(C)C(=O)O)nc2ccccc21 (configuration not stated),21928*,4.2,2.3,-1.8
COc1ccc2c(c1)NC(=O)CC(c1ccccc1)=N2,23168*,-1.5,-0.8,-5.2
C=CCn1c(CCNC(=O)c2cccs2)nnc1SCC(=O)c1ccc(Br)cc1,20927*,-0.5,-1.1,1.1
O=C(NNC(=O)C1CC(=O)N(Cc2ccccc2)C1)c1ccc(F)cc1 (configuration not stated),5970,-7.1,1.0,-2.2
CC(C)OC(=O)CSc1nnc(-c2ccco2)n1N,6912,-15.1,-2.0,-6.1
COC(=O)c1c(C)[nH]c(C(=O)/C=C/c2ccccc2F)c1C,5319,?,?,-23.8
SMILES,Autofluor counter,BoNT F protease,BoNT A protease,Anthrax LF prot
O=C(N1CCN(c2ccccc2)CC1)C(F)(F)C(F)F,20656*,10.0,8.2,-12.2
O=C(Cc1csc(Nc2nc(=S)[nH]c3ccccc23)n1)NCc1ccc(Cl)cc1,23044*,-1.2,-1.0,-0.5
Cc1ccccc1-c1n[nH]nc1C1=CC(=O)CC(C)(C)C1,3861,-5.7,-0.2,0.5
CCCOP(=O)(c1ccc(N(C)C)cc1)C(O)c1ccncc1 (configuration not stated),19418*,2.6,1.5,-7.7
Cc1ccc(OCC(=O)NNC(=O)CSc2ncc(C#N)c(N)n2)cc1,2536,-3.7,0.1,-3.0
COc1ccc(-c2ccc(C3C(C#N)=C(N)Oc4n[nH]c(C)c43)o2)cc1 (configuration not stated),21391*,-3.9,?,-0.7
CN(Cc1ccccc1)C(=O)c1[nH]c(C(F)(F)F)nc1-c1ccccc1,5156,1.2,0.8,3.6
COc1ccccc1CC(=O)Nc1ccc(S(=O)(=O)N2CCOCC2)cc1,3391,-19.0,-4.0,4.3
